± gives the standard deviation.
Columns and labels:
Conditions in all cases: modulator concentration 10 µM
[1] = tested on: RAW-Dual (murine macrophage reporter line); experiment: NF-kB reporter (SEAP) activity fold change vs agonist alone; higher = enhanced NF-kB activity
Procedure, shortened: (§1)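 RAW-Dual murine macrophage reporter cells were plated at 50 000 per well in 384-well plates, pin-transferred compound to 10 μM final, and pre-incubated for 1 hour at 37 °C before a PRR agonist was added and the cells incubated overnight. NF-κB activity was read from supernatant SEAP with QUANTI-Blue at 620 nm absorbance, and IRF activity from Lucia luciferase with QUANTI-Luc by luminescence. Each signal was expressed as fold change by dividing by the mean agonist-only control on the same plate. Two replicate plates were averaged, with errors obtained by propagation.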

[2] = tested on: RAW-Dual (murine macrophage reporter line); experiment: IRF reporter (Lucia luciferase) activity fold change vs agonist alone; higher = enhanced IRF activity
Procedure, shortened: as §1

[3] = tested on: RAW-Dual (murine macrophage reporter line); experiment: viability score (confluency relative to resting cells, overnight) (fraction); higher = more viable, active = viable (0.7 or more)
Procedure, shortened: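 Overnight exposure to 10 μM final compound was carried out on RAW-Dual macrophages in 384-well plates. IncuCyte software generated two confluency masks over all wells imaged with IncuCyte. The viability score gives confluency in relation to resting cells. A compound met the cutoff if each mask exceeded 70% of resting cells.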

[4] = agonist: CpG ODN 1826 0.5 ug/mL

Structure (SMILES) | NF-kB reporter [1, 4] | NF-kB reporter ([1]; agonist: LPS 0.1 ug/mL) | NF-kB reporter ([1]; agonist: MPLA […]) | IRF reporter ([2]; agonist: 3'3'-cGAMP 10 ug/mL) | IRF reporter ([2]; agonist: LPS 0.1 ug/mL) | IRF reporter ([2]; agonist: MPLA […]) | viability score [3]
CN1C2CCC1CC(OC(=O)[C@H](CO)c1ccccc1)C2 (some centres undefined) | 1.05 ± 0.096 | 0.961 ± 0.051 | 0.984 ± 0.031 | 0.955 ± 0.069 | 0.968 ± 0.088 | 0.858 ± 0.14 | 0.997 (active)
COc1cc([C@@H]2c3cc4c(cc3[C@H](O)[C@H]3COC(=O)[C@H]23)OCO4)cc(OC)c1OC [Prestw-782] | 2.45 ± 0.14 | 1.61 ± 0.098 | 2.69 ± 0.16 | 0.0908 ± 0.0036 | 1.48 ± 0.1 | 1.6 ± 0.31 | 0.721 (active)
N=C(N)NOCCC(N)C(=O)O (centres undefined) | 1.02 ± 0.076 | 1 ± 0.058 | 1.02 ± 0.03 | 0.979 ± 0.057 | 0.938 ± 0.12 | 0.931 ± 0.13 | 0.998 (active)
CCOC(=O)c1ccccc1-c1ccc(C=C2C(=O)NC(=O)N(c3ccccc3C)C2=O)o1 | 0.727 ± 0.082 | 0.444 ± 0.025 | 0.358 ± 0.051 | 0.655 ± 0.023 | 0.631 ± 0.096 | 0.321 ± 0.088 | 0.0805 (inactive)
O=C1NC(=O)C(=Cc2cccn2-c2ccc(Br)cc2)C(=O)N1 | 1.09 ± 0.09 | 0.758 ± 0.06 | 1.08 ± 0.04 | 0.876 ± 0.094 | 0.91 ± 0.14 | 0.844 ± 0.18 | 0.997 (active)
Cc1cc(C(=O)N2C3CCC2c2cncnc2C3)n(C)n1 (centres undefined) | 0.979 ± 0.074 | 1.01 ± 0.085 | 0.917 ± 0.046 | 0.983 ± 0.085 | 1.19 ± 0.096 | 1.11 ± 0.22 | 1 (active)
Cc1cccc(-n2c(C)nc3ccccc3c2=O)n1 | 0.88 ± 0.052 | 0.827 ± 0.1 | 0.949 ± 0.039 | 1.02 ± 0.041 | 1.02 ± 0.054 | 0.935 ± 0.19 | 0.998 (active)
CCNCC.O=C(O)Cc1ccccc1Nc1c(Cl)cccc1Cl | 1.16 ± 0.18 | 1.08 ± 0.38 | 0.993 ± 0.058 | 0.921 ± 0.034 | 1.21 ± 0.43 | 1.02 ± 0.11 | 0.993 (active)
CCn1cc(C(=O)O)c(=O)c2c(N)c(F)c(N3CCNCC3)c(F)c21 | 0.952 ± 0.067 | 1.09 ± 0.068 | 0.859 ± 0.073 | 0.972 ± 0.033 | 1.47 ± 0.14 | 1.2 ± 0.2 | 0.998 (active)
COCCN1C(=O)CN(C2CCN(CC(=O)N3CC(C)OC(C)C3)CC2)C1=O (centres undefined) | 0.903 ± 0.056 | 0.889 ± 0.11 | 0.997 ± 0.073 | 0.95 ± 0.13 | 0.979 ± 0.13 | 1.03 ± 0.29 | 0.977 (active)
O=Cc1cn(Cc2cccc3ccccc23)c2ccccc12 | 0.959 ± 0.16 | 1.01 ± 0.11 | 1.16 ± 0.12 | 1.09 ± 0.03 | 1.25 ± 0.28 | 1.23 ± 0.25 | 0.989 (active)
Br.CN1C2CC(OC(=O)C(CO)c3ccccc3)CC1C1OC12 (centres undefined) | 1.32 ± 0.32 | 0.999 ± 0.051 | 1.01 ± 0.074 | 1 ± 0.034 | 1.19 ± 0.13 | 1.19 ± 0.13 | 0.985 (active)
CN1C(=O)COc2c(C(=O)NC3CN4CCC3CC4)cc(Cl)cc21.Cl (centres undefined) | 0.661 ± 0.054 | 0.831 ± 0.09 | 1.08 ± 0.089 | 0.997 ± 0.046 | 1.42 ± 0.26 | 1.71 ± 0.51 | 0.94 (active)
CC(=O)C1CCC2C3CCC4CC(O)CCC4(C)C3CCC12C (centres undefined) | 1.17 ± 0.28 | 1.16 ± 0.097 | 1.02 ± 0.079 | 0.858 ± 0.034 | 1.2 ± 0.19 | 1.38 ± 0.13 | 0.985 (active)
CC(C)N(CCC(C(N)=O)(c1ccccc1)c1ccccn1)C(C)C (centres undefined) | 0.86 ± 0.23 | 0.945 ± 0.09 | 0.99 ± 0.067 | 0.849 ± 0.064 | 0.94 ± 0.2 | 1.12 ± 0.13 | 0.998 (active)
COC(=O)C1C2C(=O)N(c3ccccc3)C(=O)C12c1ccc(Cl)cc1 (centres undefined) | 1.1 ± 0.094 | 1.11 ± 0.09 | 1.01 ± 0.037 | 1.01 ± 0.04 | 1.03 ± 0.055 | 1.08 ± 0.11 | 1 (active)
Cc1cc(C(C#N)c2ccc(Cl)cc2)c(Cl)cc1NC(=O)c1cc(I)cc(I)c1O (centres undefined) | 0.812 ± 0.14 | 0.999 ± 0.15 | 0.834 ± 0.055 | 0.731 ± 0.058 | 1.3 ± 0.11 | 1.02 ± 0.085 | 0.389 (inactive)

Source: the supplement of paper PMC10646978
